The term AC50 denotes the concentration at which the activity in the assay is half-maximal.

Test [1] is described as follows: ATG_TAL_CIS: Attagene CIS-FACTORIAL HepG2 Assay for human TAL Basal Promoter (AID 2282966; active = hit-call score of the fitted dose curve at least 0.9, where 1 is the maximum; inactive = score below 0.9;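 note: background control endpoint measuring basal TAL promoter reporter mRNA not a specific factor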). Particulars: HepG2 Attagene cis-factorial TAL promoter reporter; actives raise or lower the signal. A digest of the protocol:
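HepG2 cells transiently transfected with multiplexed cis-promoter reporter units, dosed 24 h. Reporter mRNA quantified by RT-PCR, 6-FAM labelling, HpaI digestion and capillary electrophoresis; TAL basal promoter serves as background control, fitted bidirectionally versus DMSO.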

Test [2] can be described thus: ATG_TGFb_CIS: Attagene CIS-FACTORIAL HepG2 Assay for human Transforming Growth Factor (TGF) (AID 2282967; active = hit-call score of the fitted dose curve at least 0.9, where 1 is the maximum; inactive = score below 0.9). Particulars: HepG2 Attagene CIS TGFb reporter, mRNA transcription; actives raise or lower the signal. A digest of the protocol: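 Transient MRTU transfection of HepG2 (FuGene 6). Dose 24 h. TriZol RNA, oligo(dT) RT, PCR, 6-FAM primer extension, HpaI cut, CE. Bidirectional fit, DMSO = baseline.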

Test [3] can be described thus: ATG_VDRE_CIS: Attagene CIS-FACTORIAL HepG2 Assay for human Vitamin D Receptor Element (VDRE) (AID 2282968; active = hit-call score of the fitted dose curve at least 0.9, where 1 is the maximum; inactive = score below 0.9). Conditions: HepG2 VDRE cis-reporter transcription, actives raise or lower the signal. The essentials: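 In transiently transfected HepG2 liver cells, gain or loss of reporter mRNA after 24 h exposure is scored relative to DMSO, using fluorescence detection by capillary electrophoresis of RT-PCR products.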

For test [4], the target named is Estrogen receptor (Homo sapiens) (UniProt P03372). In words: ATG_ERa_TRANS: Attagene TRANS-FACTORIAL HepG2 Assay for human Estrogen Receptor alpha (ERa) (AID 2282970). Conditions: HepG2 Attagene TRANS ERa GAL4 reporter, mRNA. A digest of the protocol:
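HepG2 cells transiently transfected with multiplexed GAL4-UAS reporter units read out chimeric NR-Gal4 activity. After 24 h compound exposure, reporter mRNA was quantified by RT-PCR, 6-FAM labeling, HpaI digestion and capillary electrophoresis, relative to DMSO.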

Test [5] addresses X-box-binding protein 1 (Homo sapiens) (UniProt P17861). In words: ATG_Xbp1_CIS: Attagene CIS-FACTORIAL HepG2 Assay for human X-box Binding Protein 1 (XBP1) (AID 2282972; active = hit-call score of the fitted dose curve at least 0.9, where 1 is the maximum; inactive = score below 0.9). Particulars: HepG2 XBP1 cis-element reporter, Attagene multiplex; actives raise or lower the signal. A digest of the protocol:
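Fluorescence-labelled cDNA fragments from reporter transcripts, separated by capillary electrophoresis, give the signal. Source: HepG2 cells transfected with promoter-driven reporter units, harvested 24 h post-dose. DMSO served as reference for bidirectional curve fitting.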

Test [6] in a line: ATG_GAL4_TRANS: Attagene TRANS-FACTORIAL HepG2 Assay for GAL4 (Internal Marker) (AID 2282976). Particulars: HepG2 Attagene TRANS GAL4 internal marker reporter. The essentials:
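Background-control readout: GAL4-UAS reporter transcript in transiently transfected HepG2 cells after 24 h compound exposure. Measured by RT-PCR, 6-FAM primer extension, HpaI digest and capillary electrophoresis; gain-of-signal fit versus DMSO.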

Test [7] deals with Glucocorticoid receptor (Homo sapiens) (UniProt P04150). In words: ATG_GR_TRANS: Attagene TRANS-FACTORIAL HepG2 Assay for human Glucocorticoid Receptor (GR) (AID 2282978).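 Note: activators score as hits since higher reporter transcript over DMSO is fitted.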 Conditions: HepG2 Attagene TRANS GR reporter, mRNA transcription. The essentials: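 HepG2 cells transiently transfected with multiplexed reporter units in which chimeric NR-GAL4 proteins drive GAL4-UAS reporters; 24 h compound exposure. Reporter mRNA measured by RT-PCR, 6-FAM labelling, HpaI digestion and capillary electrophoresis; gain-of-signal fitted versus DMSO.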

The target in test [8] is Bile acid receptor (Homo sapiens) (UniProt Q96RI1). In words: ATG_FXR_TRANS: Attagene TRANS-FACTORIAL HepG2 Assay for Farnesoid X Receptor (FXR) (AID 2282979).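 Note: hits raise reporter mRNA above DMSO so AC50 marks FXR activation.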 Particulars: HepG2 Attagene TRANS FXR-GAL4 reporter transcription. The essentials: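 HepG2 cells were transiently transfected with GAL4-UAS reporters driven by chimeric NR-Gal4 proteins and dosed for 24 h. Reporter mRNA was quantified by RT-PCR, fluorescent labelling, HpaI digestion and capillary electrophoresis, with gain of signal scored versus DMSO.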

The target in test [9] is Oxysterols receptor LXR-beta (Homo sapiens) (UniProt P55055). In words: ATG_LXRb_TRANS: Attagene TRANS-FACTORIAL HepG2 Assay for human Liver X Receptor beta (LXRb) (AID 2282981). Particulars: HepG2 Attagene TRANS GAL4-LXRb reporter, mRNA. A digest of the protocol:
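Cells: HepG2, transiently transfected with GAL4-UAS reporter units plus LXRb-Gal4 fusion. Treatment: 24 h. Detection: reporter mRNA by RT-PCR, 6-FAM labelling, HpaI digestion, capillary electrophoresis.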

Test [10] can be described thus: ATG_M_32_TRANS: Attagene TRANS-FACTORIAL HepG2 Assay for M32 Transcription Factor (Internal Marker) (AID 2282984). Conditions: HepG2 Attagene TRANS M32 internal marker reporter. A digest of the protocol: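 Using transiently transfected HepG2 cells exposed to test chemicals for 24 h, reporter transcripts are converted to labelled cDNA fragments and quantified by capillary electrophoresis. DMSO defines the activity baseline.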

Test [11] has as its target Nuclear receptor subfamily 4 group A member 2 (Homo sapiens) (UniProt P43354). In words: ATG_NURR1_TRANS: Attagene TRANS-FACTORIAL HepG2 Assay for human Nuclear Receptor Related Protein 1 (NURR1) (AID 2282985). Conditions: HepG2 Attagene TRANS reporter, mRNA readout. A digest of the protocol: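 Cells: HepG2, transiently transfected. Exposure: 24 h. Detection: fluorescence of labelled RT-PCR products separated by capillary electrophoresis; upward fit versus DMSO.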

Test [12] deals with Transcriptional activator Myb (Homo sapiens) (UniProt P10242). In words: ATG_Myb_CIS: Attagene CIS-FACTORIAL HepG2 Assay for human Myeloblastosis (Myb) Proto-Oncogene Transcription Factor (AID 2282986; active = hit-call score of the fitted dose curve at least 0.9, where 1 is the maximum; inactive = score below 0.9). Particulars: HepG2 Attagene CIS-FACTORIAL Myb reporter transcription; actives raise or lower the signal. A digest of the protocol: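 HepG2 cells were transiently transfected with cis-regulated multiple reporter transcription units reflecting endogenous Myb activity, then exposed to compound for 24 hours. Reporter mRNA was measured by RT-PCR with capillary electrophoresis; bidirectional fitting versus DMSO baseline.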

Test [13] deals with Nuclear respiratory factor 1 (Homo sapiens) (UniProt Q16656). In words: ATG_NRF1_CIS: Attagene CIS-FACTORIAL HepG2 Assay for human Nuclear Respiratory Factor 1 (NRF1) Orphan Gene (AID 2282987; active = hit-call score of the fitted dose curve at least 0.9, where 1 is the maximum; inactive = score below 0.9). Conditions: HepG2 NRF1 cis-element reporter, Attagene multiplex; actives raise or lower the signal. A digest of the protocol: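 HepG2 cells transiently transfected with multiple reporter transcription units under cis-regulatory promoter control, so endogenous transcription-factor activity is read. After 24 h compound exposure, reporter mRNA quantified by RT-PCR, fluorescent labelling, HpaI digestion and capillary electrophoresis; bidirectional fitting versus DMSO.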

The target in test [14] is Oxysterols receptor LXR-alpha (Homo sapiens) (UniProt Q13133). In words: ATG_LXRa_TRANS: Attagene TRANS-FACTORIAL HepG2 Assay for human Liver X Receptor alpha (LXRa) (AID 2282980). Conditions: HepG2 Attagene TRANS reporter, LXRa transactivation. A digest of the protocol: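 HepG2 cells transiently transfected with GAL4-UAS reporter units for chimeric NR-Gal4 proteins, exposed to chemicals for 24 h. Reporter mRNA quantified by RT-PCR and capillary electrophoresis; gain of signal fitted relative to DMSO.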

For test [15], the target named is Hepatocyte nuclear factor 4-alpha (Homo sapiens) (UniProt P41235). In words: ATG_HNF4a_TRANS: Attagene TRANS-FACTORIAL HepG2 Assay for human Hepatocyte Nuclear Factor 4 alpha (HNF4a) (AID 2282982). Conditions: HepG2 HNF4a transactivation reporter, mRNA readout. The essentials:
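Transfected HepG2 reporter cells are dosed for 24 h; reporter RNA is reverse-transcribed, amplified, fluorescently labelled and HpaI-digested before CE sizing. Positive-direction fit against DMSO.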

Test [16] can be described thus: ATG_M_19_TRANS: Attagene TRANS-FACTORIAL HepG2 Assay for M19 Transcription Factor (Internal Marker) (AID 2282974). Conditions: HepG2 Attagene TRANS-FACTORIAL M19 internal marker reporter. The essentials: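 HepG2 cells transiently transfected with multiple GAL4-UAS reporter transcription units were exposed to chemicals for 24 h. Reporter mRNA was read by RT-PCR, 6-FAM primer extension, HpaI digestion and capillary electrophoresis; gain of signal fitted relative to DMSO.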

Test [17] has as its target Estrogen-related receptor gamma (Homo sapiens) (UniProt P62508). In words: ATG_ERRg_TRANS: Attagene TRANS-FACTORIAL HepG2 Assay for human Estrogen-Related Receptor gamma (ERRg) (AID 2282977).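 Note: hits increase reporter signal over DMSO so potencies reflect activators.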 Particulars: HepG2 Attagene TRANS reporter, ERRg transactivation. A digest of the protocol: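 HepG2 cells transiently transfected with multiplexed GAL4-UAS reporter units and chimeric NR-Gal4 constructs were exposed to test chemicals for 24 h. Reporter mRNA was measured by RT-PCR, 6-FAM primer extension, HpaI digestion and capillary electrophoresis; gain-of-signal versus DMSO.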

Test [18] can be described thus: ATG_M_06_TRANS: Attagene TRANS-FACTORIAL HepG2 Assay for M06 Transcription Factor (Internal Marker) (AID 2282983).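 Note: reporter transcript level by RT-PCR then capillary electrophoresis fluorescence.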 Particulars: HepG2 Attagene TRANS M06 internal marker reporter. A digest of the protocol:
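HepG2 cells transiently transfected with GAL4-UAS multiple reporter units, dosed 24 h. Reporter RNA reverse-transcribed, PCR-amplified, 6-FAM-labeled, HpaI-digested and quantified by capillary electrophoresis; this internal-marker signal fitted upward relative to DMSO.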

Results filed as inconclusive are left out. The source made the active and inactive calls. Rule for the calls, unless noted: active = hit-call score of the fitted dose curve at least 0.9, where 1 is the maximum; inconclusive = response in the unintended direction; inactive = score below 0.9.

Sequence of Oxysterols receptor LXR-beta (Homo sapiens) (P55055 whole entry, looked up, the tested form may be a part): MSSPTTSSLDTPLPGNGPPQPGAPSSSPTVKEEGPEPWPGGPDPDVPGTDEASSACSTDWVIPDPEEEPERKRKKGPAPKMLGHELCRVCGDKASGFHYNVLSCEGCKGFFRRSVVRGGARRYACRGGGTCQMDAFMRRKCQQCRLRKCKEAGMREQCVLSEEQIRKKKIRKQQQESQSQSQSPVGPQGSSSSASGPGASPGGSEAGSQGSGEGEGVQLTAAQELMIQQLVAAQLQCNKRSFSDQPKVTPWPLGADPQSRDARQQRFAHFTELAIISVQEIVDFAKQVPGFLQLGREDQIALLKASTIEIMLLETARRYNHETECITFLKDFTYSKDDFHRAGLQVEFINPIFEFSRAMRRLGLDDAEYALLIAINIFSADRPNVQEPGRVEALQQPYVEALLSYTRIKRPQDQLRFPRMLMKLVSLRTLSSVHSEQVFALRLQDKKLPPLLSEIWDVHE
Sequence of Glucocorticoid receptor (Homo sapiens) (P04150 whole entry, looked up, the tested form may be a part): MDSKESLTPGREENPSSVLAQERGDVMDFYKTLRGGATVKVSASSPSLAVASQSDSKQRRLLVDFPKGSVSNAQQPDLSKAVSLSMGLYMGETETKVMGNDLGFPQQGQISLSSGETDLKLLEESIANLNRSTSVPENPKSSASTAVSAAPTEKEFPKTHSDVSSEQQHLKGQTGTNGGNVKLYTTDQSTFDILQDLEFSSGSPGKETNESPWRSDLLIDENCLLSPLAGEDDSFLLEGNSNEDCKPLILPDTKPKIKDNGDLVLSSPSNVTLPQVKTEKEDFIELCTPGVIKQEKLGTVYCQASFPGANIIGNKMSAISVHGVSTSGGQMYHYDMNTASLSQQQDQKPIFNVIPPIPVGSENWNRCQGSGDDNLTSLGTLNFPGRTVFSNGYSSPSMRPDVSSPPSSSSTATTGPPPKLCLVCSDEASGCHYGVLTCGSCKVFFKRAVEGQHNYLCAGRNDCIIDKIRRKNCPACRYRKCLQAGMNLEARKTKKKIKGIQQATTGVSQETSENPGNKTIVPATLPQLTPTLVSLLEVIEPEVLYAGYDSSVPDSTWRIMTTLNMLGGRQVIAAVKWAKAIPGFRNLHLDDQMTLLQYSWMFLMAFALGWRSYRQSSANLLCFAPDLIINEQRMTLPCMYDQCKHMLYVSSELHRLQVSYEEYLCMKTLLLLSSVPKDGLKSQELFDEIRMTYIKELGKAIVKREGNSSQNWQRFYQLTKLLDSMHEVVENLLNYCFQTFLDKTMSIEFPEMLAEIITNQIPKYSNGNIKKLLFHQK
Sequence of X-box-binding protein 1 (Homo sapiens) (P17861 whole entry, looked up, the tested form may be a part): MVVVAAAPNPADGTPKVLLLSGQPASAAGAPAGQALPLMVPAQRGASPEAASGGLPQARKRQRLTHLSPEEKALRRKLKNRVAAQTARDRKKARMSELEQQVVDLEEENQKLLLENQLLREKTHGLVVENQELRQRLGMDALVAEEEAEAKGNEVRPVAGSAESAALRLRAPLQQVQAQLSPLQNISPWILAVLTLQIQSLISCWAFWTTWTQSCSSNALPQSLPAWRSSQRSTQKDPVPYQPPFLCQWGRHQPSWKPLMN
Sequence of Nuclear receptor subfamily 4 group A member 2 (Homo sapiens) (P43354 whole entry, looked up): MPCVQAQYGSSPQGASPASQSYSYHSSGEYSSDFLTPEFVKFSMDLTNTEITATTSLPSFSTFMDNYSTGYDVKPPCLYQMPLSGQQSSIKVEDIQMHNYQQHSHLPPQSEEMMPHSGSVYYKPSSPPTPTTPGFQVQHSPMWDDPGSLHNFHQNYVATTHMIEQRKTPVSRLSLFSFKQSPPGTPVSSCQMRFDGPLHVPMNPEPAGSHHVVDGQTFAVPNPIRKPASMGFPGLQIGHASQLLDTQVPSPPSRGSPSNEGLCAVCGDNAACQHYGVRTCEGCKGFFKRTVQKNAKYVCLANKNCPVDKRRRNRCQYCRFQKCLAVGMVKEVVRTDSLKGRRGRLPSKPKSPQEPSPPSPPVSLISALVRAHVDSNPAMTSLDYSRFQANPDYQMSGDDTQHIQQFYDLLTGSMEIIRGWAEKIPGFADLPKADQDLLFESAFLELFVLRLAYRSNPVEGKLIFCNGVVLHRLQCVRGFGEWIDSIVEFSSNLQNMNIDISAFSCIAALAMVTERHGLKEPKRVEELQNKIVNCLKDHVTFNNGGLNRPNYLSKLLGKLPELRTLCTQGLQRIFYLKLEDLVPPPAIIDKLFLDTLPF
Sequence of Estrogen receptor (Homo sapiens) (P03372 whole entry, looked up, the tested form may be a part): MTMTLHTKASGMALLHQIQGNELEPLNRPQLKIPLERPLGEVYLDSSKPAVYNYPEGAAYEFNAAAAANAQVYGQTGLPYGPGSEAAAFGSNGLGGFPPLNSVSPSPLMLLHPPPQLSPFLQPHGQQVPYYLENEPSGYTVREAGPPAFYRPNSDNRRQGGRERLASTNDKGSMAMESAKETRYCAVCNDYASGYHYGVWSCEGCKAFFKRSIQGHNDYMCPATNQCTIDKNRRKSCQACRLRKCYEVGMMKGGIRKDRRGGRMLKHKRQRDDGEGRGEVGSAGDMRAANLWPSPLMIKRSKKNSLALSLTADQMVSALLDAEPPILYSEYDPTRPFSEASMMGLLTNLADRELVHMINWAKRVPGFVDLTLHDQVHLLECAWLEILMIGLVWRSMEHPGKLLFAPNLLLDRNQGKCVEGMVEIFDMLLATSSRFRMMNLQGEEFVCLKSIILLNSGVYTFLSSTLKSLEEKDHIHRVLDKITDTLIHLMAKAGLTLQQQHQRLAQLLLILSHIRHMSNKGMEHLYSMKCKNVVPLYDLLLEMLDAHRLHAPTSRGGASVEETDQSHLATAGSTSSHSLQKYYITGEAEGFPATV
Sequence of Nuclear respiratory factor 1 (Homo sapiens) (Q16656 whole entry, looked up): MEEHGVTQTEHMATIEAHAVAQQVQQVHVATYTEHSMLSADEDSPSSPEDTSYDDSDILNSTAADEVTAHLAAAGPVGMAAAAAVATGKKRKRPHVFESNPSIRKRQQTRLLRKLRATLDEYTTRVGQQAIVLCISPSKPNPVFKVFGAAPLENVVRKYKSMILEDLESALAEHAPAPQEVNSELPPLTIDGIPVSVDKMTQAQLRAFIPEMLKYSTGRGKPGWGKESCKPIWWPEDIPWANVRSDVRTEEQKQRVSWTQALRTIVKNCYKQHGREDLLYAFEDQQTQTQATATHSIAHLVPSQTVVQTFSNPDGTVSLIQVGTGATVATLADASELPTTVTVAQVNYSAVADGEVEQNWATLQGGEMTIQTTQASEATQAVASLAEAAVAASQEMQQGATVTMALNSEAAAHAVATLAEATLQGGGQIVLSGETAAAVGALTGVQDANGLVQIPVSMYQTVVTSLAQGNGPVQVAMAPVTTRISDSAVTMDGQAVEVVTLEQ
Sequence of Transcriptional activator Myb (Homo sapiens) (P10242 whole entry, looked up): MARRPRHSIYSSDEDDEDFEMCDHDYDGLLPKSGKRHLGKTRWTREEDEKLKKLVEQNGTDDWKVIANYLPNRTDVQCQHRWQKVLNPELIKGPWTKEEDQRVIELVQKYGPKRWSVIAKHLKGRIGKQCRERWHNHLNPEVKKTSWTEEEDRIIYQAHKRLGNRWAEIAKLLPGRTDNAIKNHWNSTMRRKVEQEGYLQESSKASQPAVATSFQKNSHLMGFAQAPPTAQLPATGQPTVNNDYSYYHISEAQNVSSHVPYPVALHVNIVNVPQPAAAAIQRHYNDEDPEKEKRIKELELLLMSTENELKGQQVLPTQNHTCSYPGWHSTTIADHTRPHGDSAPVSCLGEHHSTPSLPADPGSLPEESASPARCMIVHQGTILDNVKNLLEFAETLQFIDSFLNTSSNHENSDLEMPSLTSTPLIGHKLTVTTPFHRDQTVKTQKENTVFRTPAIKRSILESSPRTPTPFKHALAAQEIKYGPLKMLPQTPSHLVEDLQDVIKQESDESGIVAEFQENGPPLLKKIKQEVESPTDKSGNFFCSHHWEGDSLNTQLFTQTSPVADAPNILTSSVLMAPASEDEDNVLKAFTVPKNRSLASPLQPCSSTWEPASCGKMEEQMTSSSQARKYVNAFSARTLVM
Sequence of Hepatocyte nuclear factor 4-alpha (Homo sapiens) (P41235 whole entry, looked up): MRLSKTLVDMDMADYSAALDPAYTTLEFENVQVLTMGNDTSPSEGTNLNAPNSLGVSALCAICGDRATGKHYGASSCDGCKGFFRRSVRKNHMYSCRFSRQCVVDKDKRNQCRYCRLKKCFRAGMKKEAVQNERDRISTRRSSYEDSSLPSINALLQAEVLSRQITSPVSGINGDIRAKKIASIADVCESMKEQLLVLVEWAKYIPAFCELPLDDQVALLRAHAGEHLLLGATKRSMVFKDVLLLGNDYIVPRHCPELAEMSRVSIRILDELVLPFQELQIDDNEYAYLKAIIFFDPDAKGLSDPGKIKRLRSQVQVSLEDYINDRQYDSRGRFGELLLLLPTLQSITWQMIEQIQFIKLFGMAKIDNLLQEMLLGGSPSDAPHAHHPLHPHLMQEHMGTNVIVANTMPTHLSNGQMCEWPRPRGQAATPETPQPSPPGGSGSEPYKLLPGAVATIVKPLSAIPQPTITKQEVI
Sequence of Bile acid receptor (Homo sapiens) (Q96RI1 whole entry, looked up, the tested form may be a part): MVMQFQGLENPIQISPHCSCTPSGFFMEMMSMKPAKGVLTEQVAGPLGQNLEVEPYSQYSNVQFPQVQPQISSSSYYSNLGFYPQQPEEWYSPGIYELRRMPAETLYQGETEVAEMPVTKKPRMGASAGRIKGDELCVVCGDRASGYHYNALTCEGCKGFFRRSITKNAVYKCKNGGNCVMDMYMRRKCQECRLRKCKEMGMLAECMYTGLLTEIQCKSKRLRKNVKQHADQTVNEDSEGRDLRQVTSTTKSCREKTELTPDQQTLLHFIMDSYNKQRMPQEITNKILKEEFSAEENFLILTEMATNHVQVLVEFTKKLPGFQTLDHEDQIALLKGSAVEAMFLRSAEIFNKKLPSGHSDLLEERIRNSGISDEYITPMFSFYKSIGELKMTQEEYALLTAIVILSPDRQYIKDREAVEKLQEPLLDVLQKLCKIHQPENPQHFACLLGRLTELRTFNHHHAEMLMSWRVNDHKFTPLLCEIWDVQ

For `O=C(O)CCC(F)(F)C(F)(F)C(F)(F)C(F)(F)C(F)(F)C(F)(F)F`, the call in [1], in test [2], in test [3], in test [5], in test [6] and in test [7] was inactive. Moreover, the compound was called inactive in test [8], in test [9], in test [10], in [11], in [12] and in test [13]. Moreover, the AC50 in [4] is 46.1 µM (active).

`O=C(OC(=O)C(F)(F)C(F)(F)F)C(F)(F)C(F)(F)F`: the compound was called inactive in test [1], in test [2], in [3], in [4], in test [5] and in test [6]. The compound was classed as inactive in [8], in test [14], in test [15], in test [12] and in test [13].

With `CCCCCCCCCCCC(=O)NCCCN(C)C`, the call in test [1], in [2], in [4], in [16], in test [12] and in test [13] was inactive. Further, the AC50 in [3] is 18 µM (active); in test [5], 19.1 µM (active).

As to `CCCCc1oc2ccccc2c1C(=O)c1cc(I)c(OCCN(CC)CC)c(I)c1`, the results for the AC50 in test [1], in test [3] and in [5] were 26.1 µM (active), 9.14 µM (active) and 26.4 µM (active), respectively. Further, the compound was called inactive in [2], in test [4], in test [16], in test [17], in [7] and in [8]. The call in test [14], in test [9], in test [10] and in [12] was inactive.

For the compound `Oc1c(Cl)cc(Cl)cc1Sc1cc(Cl)cc(Cl)c1O`, the compound was classed as inactive in [1], in test [2], in [4], in [17], in [7] and in test [8]. The result in test [9], in [15], in test [18], in test [12] and in test [13] was inactive. Moreover, the results for the AC50 in [3] and in test [5] were 3.4 µM (active) and 1.45 µM (active), respectively.

Turning to `O=C1Cc2ccccc2N1c1c(Cl)cccc1Cl`, the outcome in test [1], in test [2], in test [5], in [16], in [6] and in test [7] was inactive. Moreover, the outcome in test [8], in [15], in test [18], in [10], in test [11] and in test [12] was inactive. Also, the outcome in test [13] was inactive. Also, the AC50 in test [3] was 1.4 µM (active); in test [4], 4.59 µM (active).

Turning to `CCc1ccccc1O`, the result in [1], in test [2], in test [4], in test [5], in [16] and in test [7] was inactive. Also, the result in [8], in [10], in test [12] and in [13] was inactive. Further, the AC50 in test [3] is 27.9 µM (active).

`O=S(=O)(c1ccc(OCc2ccccc2)cc1)c1ccccc1O`: the result in test [1], in test [2], in [4], in test [7], in test [8] and in [18] was inactive. For the same compound, the result in [10] and in [13] was inactive. Also, the AC50 in test [3] is 8.61 µM (active); in [5] it was 31 µM (active); in [11], 49.9 µM (active); in [12] it was 33.4 µM (active).

Values taken from PubChem BioAssay (EPA / NIEHS).
